Assay results published in PubChem BioAssay (NCI).
The panel holds about 83,000 compounds, 20% with a hit somewhere; the sample as a whole holds those more often.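 Each cell line was grown in a 96-well plate and treated with one concentration of compound for 48 hours. Values below 10 were considered active.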 The source made the active and inactive calls.

Assays:
Assay in all cases: NCI-60 one-dose screen, 48 h (100 = growth as untreated, 0 = no growth, -100 = all killed)
Settings in all cases: 10 µM unless noted
NCI-H23 lung = tested on: NCI-H23 lung
NCI-H226 lung = tested on: NCI-H226 lung
NCI-H322M lung = tested on: NCI-H322M lung
HOP-62 NSCLC = tested on: HOP-62 NSCLC
NCI-H460 lung = tested on: NCI-H460 lung
HOP-92 NSCLC = tested on: HOP-92 NSCLC
NCI-H522 lung = tested on: NCI-H522 lung
A549/ATCC NSCLC = tested on: A549/ATCC NSCLC
786-0 renal = tested on: 786-0 renal
COLO 205 colon = tested on: COLO 205 colon

Measured: growth

O=C(Nc1cccc(NC(=O)C2CCCCC2)c1)c1ccccn1
inactive: NCI-H23 lung 88.3% | NCI-H226 lung 106% | NCI-H322M lung 89.2% | HOP-62 NSCLC 100% | NCI-H460 lung 114% | HOP-92 NSCLC 112% | NCI-H522 lung 89.9% | A549/ATCC NSCLC 102% | 786-0 renal 95% | COLO 205 colon 117%

COc1ccc(Cc2cnc(NC(=O)c3sc4ccccc4c3Cl)s2)cc1
active: NCI-H460 lung 4.16% | NCI-H522 lung -14.2%
inactive: NCI-H23 lung 28.4% | NCI-H226 lung 49.7% | NCI-H322M lung 50.8% | HOP-62 NSCLC 26.3% | HOP-92 NSCLC 79.8% | A549/ATCC NSCLC 24.4% | 786-0 renal 36.7% | COLO 205 colon 10.2%

Cc1nn(-c2ccccc2)c(/N=C/N(C)C)c1/C=C/C(=O)c1ccc(Cl)cc1
inactive: NCI-H23 lung 96.9% | NCI-H226 lung 98.3% | NCI-H322M lung 101% | HOP-62 NSCLC 93.2% | NCI-H460 lung 103% | HOP-92 NSCLC 78% | NCI-H522 lung 78.4% | A549/ATCC NSCLC 108% | 786-0 renal 103% | COLO 205 colon 110%

CC(=O)Nc1c(Cl)cc(Cl)c2c1Cc1cc([N+](=O)[O-])ccc1-2
inactive: NCI-H23 lung 94.6% | NCI-H226 lung 113% | NCI-H322M lung 99% | HOP-62 NSCLC 90.5% | NCI-H460 lung 86.6% | HOP-92 NSCLC 100% | NCI-H522 lung 91.9% | A549/ATCC NSCLC 82.4% | 786-0 renal 75.7% | COLO 205 colon 93.4%

COc1ccccc1NC(=O)c1ccc(/C=C/C(=O)c2nccn2C)cc1
inactive: NCI-H226 lung 24.6%
active: NCI-H23 lung -35.7% | NCI-H322M lung -93.4% | HOP-62 NSCLC -49.5% | NCI-H460 lung -43.5% | HOP-92 NSCLC -24.3% | NCI-H522 lung -44.8% | A549/ATCC NSCLC -0.305% | 786-0 renal -48.4% | COLO 205 colon -53.1%

Cc1ccc(C)c2c1C(O)(C#Cc1ccccc1)c1ccccc1C2(O)C#Cc1ccccc1 (stereo not given)
active: HOP-92 NSCLC 3%
inactive: NCI-H23 lung 92.4% | NCI-H226 lung 89.9% | NCI-H322M lung 55.8% | HOP-62 NSCLC 75.1% | NCI-H460 lung 23.8% | NCI-H522 lung 57.2% | A549/ATCC NSCLC 47.5% | 786-0 renal 70.5% | COLO 205 colon 48.4%

CCOC(=O)NN1CC(O)=C(c2nc(-c3ccc(Br)cc3)cs2)C1=N
inactive: NCI-H23 lung 101% | NCI-H226 lung 105% | NCI-H322M lung 112% | HOP-62 NSCLC 106% | NCI-H460 lung 111% | HOP-92 NSCLC 97.3% | NCI-H522 lung 92.1% | A549/ATCC NSCLC 88.1% | 786-0 renal 111% | COLO 205 colon 112%

CC1COCC(C)N1C1=C(Cl)C(=O)c2ccccc2C1=O (stereo not given)
inactive: NCI-H23 lung 63% | NCI-H226 lung 97.3% | NCI-H322M lung 94% | HOP-62 NSCLC 99.2% | NCI-H460 lung 104% | HOP-92 NSCLC 53.4% | NCI-H522 lung 36.3% | A549/ATCC NSCLC 97.1% | 786-0 renal 102% | COLO 205 colon 104%

O=C(Nc1ccccc1O)c1ccccc1Nc1ccnc(C(F)(F)F)c1
inactive: NCI-H23 lung 94.5% | NCI-H226 lung 70.4% | NCI-H322M lung 114% | HOP-62 NSCLC 99.5% | NCI-H460 lung 97.3% | HOP-92 NSCLC 88% | NCI-H522 lung 83.9% | A549/ATCC NSCLC 114% | 786-0 renal 104% | COLO 205 colon 148%

COc1cc2c(c(OC)c1OC)C(=O)N[C@@H]1[C@@H](O)[C@@H](O)[C@H](O)C[C@@H]21
inactive: NCI-H23 lung 106% | NCI-H226 lung 102% | NCI-H322M lung 104% | HOP-62 NSCLC 102% | NCI-H460 lung 110% | HOP-92 NSCLC 91.4% | NCI-H522 lung 97.7% | A549/ATCC NSCLC 98.4% | 786-0 renal 94.9% | COLO 205 colon 108%

COc1ccc(NC(=O)c2sc3nc4c(cc3c2N)CCCC4)cc1
inactive: NCI-H23 lung 28% | NCI-H226 lung 50.6% | NCI-H322M lung 53.1% | HOP-62 NSCLC 34.5% | NCI-H460 lung 18.7% | HOP-92 NSCLC 47.3% | A549/ATCC NSCLC 30% | 786-0 renal 38.6% | COLO 205 colon 14%
active: NCI-H522 lung -20.7%

FC(F)(F)c1[nH]ncc1-c1nc2c(N3CCCCC3)cc3[nH]ncc3c2c2c1CCCC2
active: NCI-H23 lung -9.72% | NCI-H226 lung 2.93% | NCI-H322M lung -2.53% | HOP-62 NSCLC -8.3% | NCI-H460 lung 3.42% | HOP-92 NSCLC -10.2% | NCI-H522 lung -28.4% | A549/ATCC NSCLC 5.13% | 786-0 renal -1.84% | COLO 205 colon -33.7%

O=C(/C=C/c1cccc(Cl)c1)c1cccc(OCCCCOc2cccc(C(=O)/C=C/c3cccc(Cl)c3)c2)c1
inactive: NCI-H23 lung 89.3% | NCI-H226 lung 99.7% | NCI-H322M lung 92.2% | HOP-62 NSCLC 107% | NCI-H460 lung 98.7% | HOP-92 NSCLC 78.6% | NCI-H522 lung 88.7% | A549/ATCC NSCLC 85.4% | 786-0 renal 98.8% | COLO 205 colon 76%
